# Experimental data as given in a collection of fitness landscapes (doi:10.1016/j.celrep.2020.107928).
# Whole data set: some 81,000 sequences, median “one-hybrid fitness for binding parS DNA” near -0.17, cut for the highest 2% near 0.51. Many of the other results were omitted from the sample, so the highest values are more common in it than they were.
# B1: Caulobacter ParB omega fusion; a variant is named by its letters at X, in order, B8GW30 (parent)
# chain: MESVVVGEPGMSEGRRGLGRGLSALLGEVDAAPAQAPGEQLGGSREAPIEILQRNPDQPRRTFREEDLEDLSNSIREKGVLQPILVRPSPDTAGEYQIVAGERAWRAAQRAGLKTVPIMVRELDDLAVLEIGIIENVQRADLNVLEEALSYKVLMEKFERTQENIAQTIGKSXSHVANXMRLLXLPDEVQSYLVSGELTAXHARAIAAAADPVALAKQIIEGGLSVRETEALARKAPNLSAGKSKGGRPPRVKDTDTQALESDLSSVLGLDVSIDHRGSTGTLTITYATLEQLDDLCNRLTRGI
# Variants of: B1
# Test: one-hybrid fitness for binding parS DNA (scaled: cognate 1, non-cognate 0); higher = stronger binding
# Details: with parS DNA site
# Summary of the method: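 Fitness is the rescaled log change in variant-to-wild-type read ratio, measured by Illumina sequencing of plasmids before and after bacterial one-hybrid selection. The scale puts cognate at 1 and non-cognate at 0. Selection of Caulobacter ParB libraries, four specificity codons randomised, took place in E. coli USO with a HIS3 reporter, site 19 bp from the promoter, over 48 hours at 37°C on M9-minus-histidine with 0.1 mM IPTG and 5 mM 3-AT.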
row,Variant,one-hybrid fitness for binding parS DNA
1,HQDG,≤ 0.2
2,SMLR,≤ 0.2
3,LTRA,≤ 0.2
4,KPYW,≤ 0.2
5,DMSV,≤ 0.2
6,RTYN,0.424
7,RTLC,0.982
8,RTLH,0.232
9,RTSH,≤ 0.2
10,RTYH,0.266
11,RTSC,0.969
12,RTYC,0.982
13,RTLP,≤ 0.2
14,RTSP,≤ 0.2
15,CTCV,≤ 0.2
16,NAVT,≤ 0.2
17,MEVR,≤ 0.2
18,QGIP,≤ 0.2
19,IPHS,≤ 0.2
20,RCLH,0.258
21,RCLS,1.04
22,RSLS,1.01
23,RPLS,≤ 0.2
24,RSLD,≤ 0.2
25,RSLN,0.443

row,Variant,one-hybrid fitness for binding parS DNA
1,TPGP,≤ 0.2
2,ASSQ,≤ 0.2
3,LTSY,≤ 0.2
4,PADA,≤ 0.2
5,RMKN,0.432
6,RMKS,0.832
7,RMKH,0.24
8,RMVS,1.04
9,RMVN,0.422
10,RMVD,≤ 0.2
11,LRAY,≤ 0.2
12,TDIK,≤ 0.2
13,RAKF,0.385
14,WVHG,≤ 0.2
15,RCEL,≤ 0.2
16,THTA,≤ 0.2
17,PWVT,≤ 0.2
18,RVMF,0.243
19,RVMP,≤ 0.2
20,RVMM,0.287
21,RVMG,0.971
22,RVMT,0.885
23,RVMN,0.388
24,RVMY,0.455
25,RVML,≤ 0.2

row,Variant,one-hybrid fitness for binding parS DNA
1,RVMC,0.95
2,RVMD,≤ 0.2
3,RVMS,0.997
4,RVMH,≤ 0.2
5,KMVW,≤ 0.2
6,WMRR,≤ 0.2
7,ALEF,≤ 0.2
8,ADCS,≤ 0.2
9,VPDS,≤ 0.2
10,AAKA,≤ 0.2
11,RAVA,0.542
12,RAKA,0.737
13,VWKI,≤ 0.2
14,LDDF,≤ 0.2
15,RYSA,0.535
16,NYLA,≤ 0.2
17,DYKA,≤ 0.2
18,RYKA,0.793
19,NYSA,≤ 0.2
20,RYVA,0.508
21,RYWA,0.554
22,EYSA,≤ 0.2
23,RYLA,0.608
24,LTIQ,≤ 0.2
25,LMSQ,≤ 0.2

row,Variant,one-hybrid fitness for binding parS DNA
1,GCEC,≤ 0.2
2,QYSE,≤ 0.2
3,MSRC,≤ 0.2
4,RYGA,0.539
5,RYIA,0.496
6,RYRA,0.727
7,RYHA,0.545
8,RYQA,0.562
9,NYRA,≤ 0.2
10,SYQA,≤ 0.2
11,AYGA,≤ 0.2
12,PYQA,≤ 0.2
13,SYGA,≤ 0.2
14,KHQR,≤ 0.2
15,QHCK,≤ 0.2
16,PRPC,≤ 0.2
17,YWNN,≤ 0.2
18,YYMS,≤ 0.2
19,ILCT,≤ 0.2
20,TTSA,≤ 0.2
21,RYCA,0.46
22,RYYA,0.522
23,RYPA,0.212
24,TDNY,≤ 0.2
25,RGDS,0.551

row,Variant,one-hybrid fitness for binding parS DNA
1,RGNP,≤ 0.2
2,RGDN,≤ 0.2
3,RGNS,0.862
4,RGND,≤ 0.2
5,RGDP,≤ 0.2
6,NNTG,≤ 0.2
7,LAFI,≤ 0.2
8,TKPY,≤ 0.2
9,ASRG,≤ 0.2
10,TAAN,≤ 0.2
11,VRSP,≤ 0.2
12,TLKS,≤ 0.2
13,RIPS,0.812
14,RIID,≤ 0.2
15,RIIP,≤ 0.2
16,RIPD,≤ 0.2
17,RIPH,≤ 0.2
18,RIIS,0.994
19,QKRS,≤ 0.2
20,YTMT,≤ 0.2
21,HPWL,≤ 0.2
22,RNVK,≤ 0.2
23,RNVQ,≤ 0.2
24,RNKK,≤ 0.2
25,RNVG,0.619

row,Variant,one-hybrid fitness for binding parS DNA
1,RNKG,0.941
2,RNKQ,≤ 0.2
3,MYPT,≤ 0.2
4,REFV,≤ 0.2
5,RNMF,≤ 0.2
6,RNMN,0.299
7,RNMT,0.678
8,RNMH,≤ 0.2
9,RNMK,≤ 0.2
10,RNMD,≤ 0.2
11,RNMS,0.868
12,RNMP,≤ 0.2
13,RNML,≤ 0.2
14,RNMC,0.745
15,RNMY,0.325
16,RNMG,0.819
17,GRCA,≤ 0.2
18,PERA,≤ 0.2
19,TDEN,≤ 0.2
20,YRHT,≤ 0.2
21,VWAT,≤ 0.2
22,VNSR,≤ 0.2
23,FTWC,≤ 0.2
24,RYAN,0.387
25,RYFF,0.256

row,Variant,one-hybrid fitness for binding parS DNA
1,RYFD,≤ 0.2
2,RYFT,0.792
3,RYAT,0.899
4,RYAD,≤ 0.2
5,NHVC,≤ 0.2
6,AYMK,≤ 0.2
7,PDKP,≤ 0.2
8,YYNR,≤ 0.2
9,TQLI,≤ 0.2
10,KLHC,≤ 0.2
11,YNTM,≤ 0.2
12,RHNI,≤ 0.2
13,RKVS,0.967
14,RKKN,0.356
15,RKKS,0.69
16,RKKH,0.317
17,RKVH,≤ 0.2
18,RKVN,0.36
19,QPGI,≤ 0.2
20,QTTR,≤ 0.2
21,DASR,≤ 0.2
22,WTNT,≤ 0.2
23,MFKT,≤ 0.2
24,CHQS,≤ 0.2
25,PYYS,≤ 0.2

row,Variant,one-hybrid fitness for binding parS DNA
1,RHNT,0.857
2,RHNE,≤ 0.2
3,RHDR,≤ 0.2
4,RHDT,0.791
5,RHNQ,≤ 0.2
6,RHDK,≤ 0.2
7,TAQY,≤ 0.2
8,WPVT,≤ 0.2
9,QWVG,≤ 0.2
10,YAIL,≤ 0.2
11,KTMW,≤ 0.2
12,TMYG,≤ 0.2
13,RLVM,0.295
14,RLKC,0.835
15,RLVR,≤ 0.2
16,RLVC,0.962
17,RLKM,0.399
18,RLKQ,≤ 0.2
19,TPAN,≤ 0.2
20,FQLR,≤ 0.2
